From PubChem BioAssay (EPA / NIEHS) come the findings set out here.

Activity calls are given as the source filed them. Rule for the calls: active = hit-call score of the fitted dose curve at least 0.9, where 1 is the maximum; inactive = score below 0.9.

This assay is described as follows: ATG_NRF2_ARE_CIS: Attagene CIS-FACTORIAL HepG2 Assay for human Nuclear Factor Erythroid 2 Related Factor 2 (NFR2) response to Antioxidant Response Elements (ARE) (AID 2282992). The note with it: HepG2 Attagene ARE/NRF2 reporter, transcription factor activity; actives raise or lower the signal. As for the experimental part:
ATG_CIS is a cell-based, multiplexed-readout assay that uses HepG2, a human liver cell line, with measurements taken at 24 hours after chemical dosing in a 24-well plate.ATG_NRF2_ARE_CIS is one of 52 assay component(s) measured or calculated from the ATG_CIS assay. It is designed to make measurements of mRNA induction, a form of inducible reporter, as detected with fluorescence intensity signals by Reverse transcription polymerase chain reaction (RT-PCR) and Capillary electrophoresis technology.Data from the assay component ATG_NRF2_ARE_CIS was analyzed into 1 assay endpoint. This assay endpoint, ATG_NRF2_ARE_CIS, was analyzed with bidirectional fitting relative to DMSO as the negative control and baseline of activity. Using a type of inducible reporter, measures of mRNA for gain or loss-of-signal activity can be used to understand the reporter gene at the transcription factor-level as they relate to the gene NFE2L2. Furthermore, this assay endpoint can be referred to as a primary readout, because this assay has produced multiple assay endpoints where this one serves a reporter gene function. To generalize the intended target to other relatable targets, this assay endpoint is annotated to the dna binding intended target family, where the subfamily is basic leucine zipper.
Human liver HepG2 cells are transiently transfected with multiple reporter transcription units (MRTUs) in 6-well plates using FuGene 6 reagent (Roche; 3 ml FuGene/1 mg DNA). The MRTU constructs are regulated by a cis-regulating element (promoter). […] A major difference between the CIS and TRANS system is that in CIS activities of endogenous TFs are measured, whereas the TRANS assay evaluates changes in activities of exogenous, chimeric NR-Gal4 proteins. […] At the end of 24 hour incubation, total RNA was isolated using TriZol reagent (Invitrogen). The isolated RNA is then reverse-transcribed using oligo(dT) primer and Mo-MLV reverse transcriptase (Invitrogen) with DNAse I (Ambion) treatment for 30 min. The one-tenth of the produced cDNA was amplified by PCR using Taq DNA polymerase (Invitrogen) and two reporter sequence-specific primers. The PCR products were fluorescently labeled by primer extension with 6-arboxyfluorescein (6-FAM) 5'-labeled reporter sequence-specific primer (2 min at 95 C, 20 s at 68 C and 10 min at 72 C) and these products were digested with 5U of HpaI (New England Biolabs) for 2h at 37 C. The fragments were purified using Qiaquick PCR columns (Qiagen), analyzed on an ABI 3130xL genetic analyzer (Applied Biosystems) with peak positions identified by using a set of X-rhodamine (ROX)-labeled MapMarker1000 molecular weight standards (BioVentures). The raw capillary electrophoresis data was processed using Attagraph software (Attagene).
Take `N#CCCCC(C#N)CCC#N` (stereo not given): the result was inactive.

Take `C1=COCCC1`: the call was inactive. `CCC=C(C)C=O`: the outcome was inactive.

Regarding `O=C(O)c1cccc(Cl)n1`, the call was inactive. Consider `COc1ccc(N)c(C)c1`, for which the concentration at half-maximal activity (AC50) (usually the concentration giving half of the maximal activity seen) was 46.3 µM (active). With `CCOC(=O)CCCCCCCCC(=O)OCC`, the result was inactive. On to `C=C(C)C(=O)OCCC(C)OC(=O)C(=C)C` (stereo not given), for which the result was inactive. On the same count and under the same terms, to `CCc1cccc(O)c1` belongs “inactive”; to `CC(=N[Si](C)(C)C)O[Si](C)(C)C`, “inactive”; to `NC(=O)c1cnccn1`, “inactive”. With `CC(CO)(CO)[N+](=O)[O-]`, the result was inactive. Still for that read-out and setting: to `CC(=O)CC(=O)N(C)C` belongs “inactive”; to `CCCC[N+](C)(CCCC)CCCC`, “inactive”. For `CC(C)(C)C1CCC(O)CC1` (stereo not given), the outcome was inactive. With `CCn1cc(C(=O)O)c(=O)c2ccc(C)nc21`, the call was inactive. The same measure, in the same setting: the same measure for `NNC(=O)OCc1ccccc1`: “inactive”. On to `CCCCCCOc1ccc(O)cc1`, for which the concentration at half-maximal activity (AC50) was 18.7 µM (active). As for `CC(=O)c1ccc2ccccc2c1`, the compound was classed as inactive. The same measure, in the same setting: the same measure for `O=C(O)c1ccco1`: “inactive”. As to `O=S1(=O)CC(Cl)(Cl)C(Cl)(Cl)C1`, the concentration at half-maximal activity (AC50) is 0.485 µM (active). Same read-out and setting: to `C=C(C)CCCC(C)CCO` (stereo not given) belongs 59.7 µM (active).

Regarding `CC(=O)OC(C)(C)C`, the outcome was inactive. The same measure, in the same setting: the same measure for `CN(C)c1ccc(C=O)cc1`: “inactive”. Still for that read-out and setting: the same measure for `CCCC1CCC(=O)CC1`: “inactive”. On the same count and under the same terms, to `CCC(C)(C)C1CCC(OC)CC1` (stereo not given) belongs “inactive”. Regarding `CCCCN(CCCC)CCCCCCN(CCCC)CCCC`, the compound was classed as inactive. On to `COc1cc(OC)c2ccc(=O)oc2c1`, for which the call was inactive.

Turning to `CC(CCO)CC(C)(C)C` (stereo not given), the compound was classed as inactive.

Take `CC(C)CCOC(=O)CC(C)C`: the call was inactive.

`Brc1cc(Br)cc(Br)c1`: the compound was classed as inactive. As to `CCC(C)(CCCC(C)C)OC(C)=O` (stereo not given), the call was inactive. Same read-out and setting: to `O=C1OCc2ccccc21` belongs “inactive”; to `CCCCCCCCCCCCOCCOS(=O)(=O)O`, “inactive”. On to `C=C1CC[C@H]2O[C@]2(C)CC[C@@H]2[C@@H]1CC2(C)C`, for which the call was inactive. `c1ccc2scnc2c1`: the AC50 is 42.1 µM (active). As for `CCCCCc1cccc(=O)o1`, the AC50 is 41.5 µM (active). On to `CN(C)C`, for which the compound was called inactive. The same measure, in the same setting: the same measure for `CCCCCCCCOS(=O)(=O)O`: “inactive”.

Consider `CC(=O)Oc1c(C)c(C)c2c(c1C)CC[C@@](C)(CCC[C@H](C)CCC[C@H](C)CCCC(C)C)O2`, for which the call was inactive. As to `CC(C)(C)c1cccc(O)c1`, the call was inactive.
